Assay results as given in PubChem BioAssay.
Active and inactive are the calls of the source. Unless noted, the rule behind the calls is not given here.

Columns and labels:
[1] = compound effects on lung adenocarcinoma cell viability – A549, calcein-AM fluorescence, 48 h, basal, profiling panel (AID 1162); details: higher = more signal; note: test concentration not given here
[2] = compound effects on differentiated 3T3-L1 adipocyte viability – cell-based, 3T3-L1 adipocytes, calcein-AM fluorescence, 48 h, basal, profiling panel (AID 1163); details: 3T3-L1 adipocytes viability, higher = more signal; note: test concentration not given here
[3] = compound effects on hepatocellular carcinoma cell viability – HepG2, calcein-AM fluorescence, 48 h, basal, profiling panel (AID 1164); details: higher = more signal; note: test concentration not given here
[4] = compound effects on multiple myeloma cell viability – MM1S, calcein-AM fluorescence, 48 h, basal, profiling panel (AID 1165); details: higher = more signal;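 note: viability of MM1S multiple myeloma cells under basal unstimulated conditions; test concentration not given here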
[5] = calcein-AM signal in unstimulated myeloma cells – cell-based, calcein-AM fluorescence, 48 h, PK04 Diversity Set, profiling panel (AID 1166); details: RPMI8226 myeloma viability, higher = more signal;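 note: cells grown under basal conditions without added stimulus; test concentration not given here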
[6] = JC-1 mitochondrial signal, unstimulated HepG2 cells – cell-based, JC-1 fluorescence, 24 h, 100 nL compound, profiling panel (AID 1167); details: HepG2 mitochondrial potential, higher = more signal; note: test concentration not given here
[7] = JC-1 mitochondrial signal, unstimulated adipocytes – cell-based, JC-1 fluorescence, 3T3-L1 adipocytes, 24 h, 100 nL compound, profiling panel (AID 1168); details: JC-1 mitochondrial fluorescence, higher = more signal, called active from +8 up or from −8 down; note: test concentration not given here
[8] = JC-1 mitochondrial signal, unstimulated myeloma cells – cell-based, JC-1 fluorescence, RPMI8226, 24 h, 100 nL compound, profiling panel (AID 1169); details: JC-1 mitochondrial potential fluorescence, higher = more signal; note: test concentration not given here
[9] = JC-1 mitochondrial signal, unstimulated MM1S myeloma – cell-based, JC-1 fluorescence, 24 h, 100 nL compound, profiling panel (AID 1170); details: MM1S mitochondrial potential, higher = more signal; note: test concentration not given here
[10] = resazurin metabolic signal in A549 cells – cell-based, resazurin fluorescence, 24 h, PK04 Diversity Set, profiling panel (AID 1171); details: A549 viability, higher = more signal, called active from +8 up or from −8 down; note: test concentration not given here
[11] = resazurin metabolic signal in HepG2 cells – cell-based, resazurin fluorescence, 24 h, PK04 Diversity Set, profiling panel (AID 1172); details: HepG2 viability, higher = more signal; note: test concentration not given here
[12] = budding yeast growth changes without added modifier – OD600, strain BY4716, 24 h, basal condition, primary screen (AID 1173); details: S. cerevisiae BY4716 growth, OD600, 24 h; higher = more signal, called active from +8 up or from −8 down
[13] = viability profiling in MM1S myeloma cells – cell-based, resazurin fluorescence, basal, 24 h, PK04 Diversity Set, profiling panel (AID 1174); details: higher = more signal, called active from +8 up or from −8 down; note: test concentration not given here
[14] = target: Dihydroorotate dehydrogenase (quinone), mitochondrial (Plasmodium falciparum (isolate 3D7)) (UniProt Q08210); assay: inhibition of P. falciparum DHODH – biochemical, C-terminal His tag, absorbance 600 nm, primary screen (AID 1175); details: PfDHODH enzyme, DCIP absorbance 600 nm; higher = more signal, called active from +8 up or from −8 down;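 note: recombinant parasite enzyme with a five histidine tag at its C terminus; test concentration not given here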
Sequence of Dihydroorotate dehydrogenase (quinone), mitochondrial (Plasmodium falciparum (isolate 3D7)) (Q08210 whole entry, looked up): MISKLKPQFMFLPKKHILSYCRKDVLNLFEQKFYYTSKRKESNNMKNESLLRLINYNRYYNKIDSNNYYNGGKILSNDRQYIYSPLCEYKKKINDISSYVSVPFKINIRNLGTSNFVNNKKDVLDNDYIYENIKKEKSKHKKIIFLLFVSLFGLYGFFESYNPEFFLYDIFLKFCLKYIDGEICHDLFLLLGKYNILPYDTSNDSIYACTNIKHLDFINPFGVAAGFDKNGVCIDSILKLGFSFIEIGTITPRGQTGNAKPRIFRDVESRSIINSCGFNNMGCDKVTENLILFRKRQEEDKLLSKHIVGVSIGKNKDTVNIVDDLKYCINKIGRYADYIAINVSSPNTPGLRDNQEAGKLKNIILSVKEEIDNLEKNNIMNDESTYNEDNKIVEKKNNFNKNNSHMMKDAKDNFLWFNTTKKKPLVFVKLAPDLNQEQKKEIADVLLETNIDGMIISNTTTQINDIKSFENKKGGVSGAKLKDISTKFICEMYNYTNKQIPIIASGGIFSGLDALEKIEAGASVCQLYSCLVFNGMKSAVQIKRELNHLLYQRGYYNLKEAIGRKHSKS

[15] = inhibition of PAO1 biofilm formation – strain PAO1, LB-PBS medium, absorbance 600 nm, primary screen (AID 1176); note: test concentration not given here; details: P. aeruginosa PAO1 growth/biofilm, A600, 12 h; higher = more signal
[16] = growth modulation of vineyard yeast isolate – strain RM11-1a, OD600, basal, 24 h, primary screen (AID 1177);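 note: cultures grown under basal conditions with no added stressor; test concentration not given here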; details: S. cerevisiae RM11-1a growth, OD600, 24 h; higher = more signal, called active from +8 up or from −8 down
[17] = growth of efflux-deficient E. coli DRC39 – strain DRC39, OD650, 24 h, E. coli filamentation inducers, primary screen (AID 1178);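 note: growth measured as culture turbidity by optical density at 650 nm; test concentration not given here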; details: E. coli DRC39 acrAB, higher = more signal, called active from +8 up or from −8 down
[18] = growth of efflux-deficient E. coli DRC39 – strain DRC39, OD650, 48 h, E. coli filamentation inducers, primary screen (AID 1179);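 note: screen aims at cell division blockers that make cells filament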; details: E. coli DRC39 delta-acrAB growth, higher = more signal, called active from +8 up or from −8 down
[19] = viability profiling in RPMI8226 myeloma cells – cell-based, resazurin fluorescence, basal, 24 h, PK04 Diversity Set, profiling panel (AID 1180); details: higher = more signal;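 note: RPMI8826 multiple myeloma cell line at 5000 cells per well; test concentration not given here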
[20] = target: E3 ubiquitin-protein ligase XIAP (Homo sapiens) (UniProt P98170); assay: small molecules binding XIAP protein – biophysical, small-molecule microarray, fluorescence 635 nm, primary screen (AID 1181); details: higher = more signal;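 note: score merges 667 nm emission and signal to noise over triplicate slides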
Sequence of E3 ubiquitin-protein ligase XIAP (Homo sapiens) (P98170 whole entry, looked up): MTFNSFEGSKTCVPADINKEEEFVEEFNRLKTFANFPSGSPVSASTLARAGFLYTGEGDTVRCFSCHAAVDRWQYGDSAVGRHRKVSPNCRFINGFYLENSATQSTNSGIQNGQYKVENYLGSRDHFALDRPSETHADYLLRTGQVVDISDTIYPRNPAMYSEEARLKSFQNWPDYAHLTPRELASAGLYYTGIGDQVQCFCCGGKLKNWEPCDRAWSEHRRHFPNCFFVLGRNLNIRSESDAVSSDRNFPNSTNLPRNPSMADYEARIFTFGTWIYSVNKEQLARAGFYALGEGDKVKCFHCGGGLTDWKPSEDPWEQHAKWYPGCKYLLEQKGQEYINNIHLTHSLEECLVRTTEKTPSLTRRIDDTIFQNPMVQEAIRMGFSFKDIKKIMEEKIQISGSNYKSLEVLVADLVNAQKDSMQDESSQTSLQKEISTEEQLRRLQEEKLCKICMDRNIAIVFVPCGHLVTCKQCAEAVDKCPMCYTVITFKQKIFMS

| Structure (SMILES) | z-score [1] | z-score [2] | z-score [3] | z-score [4] | z-score [5] | z-score [6] | z-score [7] | z-score [8] | z-score [9] | z-score [10] | z-score [11] | z-score [12] | z-score [13] | composite z-score [14] | z-score [15] | z-score [16] | z-score [17] | z-score [18] | z-score [19] | composite z-score [20] |
| --- | --- | --- | --- | --- | --- | --- | --- | --- | --- | --- | --- | --- | --- | --- | --- | --- | --- | --- | --- | --- |
| C=C(COC)C(=O)CC[C@@H](OC(=O)c1ccccc1-c1ccccc1C(=O)O)c1ccc(CO)o1 | -1.46 | -0.736 | -2.67 | -1.69 | -0.883 | -2.74 | 0.429 (inactive) | -0.323 | -0.857 | -1.03 (inactive) | -0.731 | -17.9 (active) | -0.0674 (inactive) | -6.3 (inactive) | 0.85 (inactive) | -21.6 (active) | 0.163 (inactive) | -0.171 (inactive) | 0.62 | 0.294 |
| COCCOC(=O)N1C(=O)[C@@]2(c3cc(C#CCCO)ccc31)[C@H](c1ccc(O)cc1)N1[C@H](c3ccccc3)[C@H](c3ccccc3)OC(=O)[C@H]1[C@@H]2C(=O)N1CCCCCCC1 | -0.0601 | 0.943 | 1.18 | 0.632 | -1.22 | -0.701 | -0.838 (inactive) | 0.242 | 0.271 | -0.44 (inactive) | -0.681 | 0.015 (inactive) | -0.216 (inactive) | 0.232 (inactive) | 0.915 (inactive) | 0.38 (inactive) | 0.27 (inactive) | -0.002 (inactive) | -0.98 | 0.23 |
| COc1ccc([Si](C)(C)[C@H]2[C@H](CC(=O)N3CCC[C@H]3CO)O[C@@]3(C(=O)N(Cc4cccc(N5CCC5=O)c4)c4ccccc43)[C@@H]2C)cc1 | -0.246 | 1.57 | -0.108 | -2.2 | -4.11 | 3.25 | -0.457 (inactive) | -1.14 | 0.619 | -1.2 (inactive) | -1.26 | 0.124 (inactive) | -0.616 (inactive) | -7.33 (inactive) | 0.507 (inactive) | 1.23 (inactive) | 0.791 (inactive) | 0.473 (inactive) | -0.826 | -0.152 |
| CCOC(=O)C[C@H]1[C@H](OC(=O)c2cc3ccccc3oc2=O)[C@@H](NC(=O)c2ccc3ccccc3c2)c2cc(OCCCO)ccc2N1C(=O)c1ccccc1 | 0.659 | 2.7 | 0.582 | 0.0168 | -0.608 | -1.3 | 0.571 (inactive) | 0.416 | 0.755 | -1.01 (inactive) | -0.438 | -1.31 (inactive) | -0.382 (inactive) | -2.91 (inactive) | -0.647 (inactive) | -0.283 (inactive) | -0.464 (inactive) | -1.03 (inactive) | -0.486 | 0.0871 |
| CC(=O)N1Cc2ccccc2C[C@@]2(N=C(c3ccc(OCCCO)cc3)O[C@H]2c2ccccc2)C1=O | -1.09 | 0.609 | -1.31 | -2.19 | -3.36 | 1.8 | 0.234 (inactive) | -1.15 | -0.438 | -2.8 (inactive) | -1.33 | -2.24 (inactive) | -4.82 (inactive) | -0.847 (inactive) | 1.76 (inactive) | 0.372 (inactive) | 1.62 (inactive) | 1.4 (inactive) | -4.8 | 0.0651 |
| O=C(N1CCCCC1)[C@]1(CCS(=O)(=O)c2ccccc2)N=C(c2ccc(OCCCO)cc2)O[C@@H]1c1ccccc1 | -1.64 | 1.68 | -0.663 | -1.5 | -3.65 | -0.0371 | -0.136 (inactive) | -1.1 | -0.751 | -1.32 (inactive) | 0.0192 | -0.678 (inactive) | -2.49 (inactive) | 0.813 (inactive) | -0.345 (inactive) | 0.525 (inactive) | 0.779 (inactive) | -0.385 (inactive) | -1.61 | 0.0257 |
| O=C1OCC=C[C@H]2OC34C=CCN(c5ccc(Cl)cc5)C(=O)[C@H]3N(CCCO)C(=O)[C@@H]4[C@@H]12 (stereo not given in full) | -0.0108 | 1.46 | -0.722 | 0.237 | -0.802 | -0.545 | 0.978 (inactive) | -0.454 | 0.856 | -0.875 (inactive) | -0.458 | -0.857 (inactive) | -0.393 (inactive) | -0.486 (inactive) | 0.276 (inactive) | 0.123 (inactive) | 0.958 (inactive) | 0.579 (inactive) | 0.0679 | 0.0593 |
| O=C1O[C@@H](c2ccccc2)[C@@H](c2ccccc2)N2[C@@H](c3ccc(O)cc3)[C@]3(C(=O)Nc4ccccc43)[C@@H](C(=O)N3CCCCCCC3)[C@H]12 | -0.871 | 0.616 | 0.404 | -0.391 | -2.29 | -1.79 | 0.145 (inactive) | -0.659 | 0.0147 | -1.09 (inactive) | 0.305 | 0.189 (inactive) | -1.05 (inactive) | 0.0791 (inactive) | 1.34 (inactive) | 1.19 (inactive) | 0.36 (inactive) | -1.16 (inactive) | -1.01 | 0.613 |
| O=c1cccc(-c2ccc3ccccc3c2)o1 | -0.996 | -0.696 | -0.644 | -0.332 | -0.406 | -1.31 | 0.529 (inactive) | 0.463 | -0.288 | -0.223 (inactive) | -0.321 | -16.1 (active) | 0.2 (inactive) | -1.14 (inactive) | -0.281 (inactive) | -2.6 (inactive) | 0.632 (inactive) | 0.159 (inactive) | 0.37 | 0.0754 |
| O=C1[C@H]2C=C(Br)[C@H](C[C@@H]2OCCOCCO)[C@@]12CO2 | -0.43 | -0.577 | -0.96 | -0.368 | -0.674 | -1.33 | -0.454 (inactive) | 0.406 | -0.137 | -0.274 (inactive) | -0.0029 | 1.2 (inactive) | -0.478 (inactive) | 0.857 (inactive) | 0.379 (inactive) | 1.4 (inactive) | -0.308 (inactive) | -1.05 (inactive) | -0.608 | -0.201 |
| O=C1C2C=CC(C(O)c3ccc(Br)cc3)N(n3cnnc3)C2C(=O)N1Cc1ccccc1 (stereo not given) | -1.71 | -1 | -3.58 | -0.496 | -3.99 | -0.422 | 0.633 (inactive) | -0.212 | 0.00374 | 0.0637 (inactive) | -0.009 | -17.1 (active) | -0.381 (inactive) | -1.37 (inactive) | -0.184 (inactive) | -23 (active) | -0.999 (inactive) | -1.96 (inactive) | -0.396 | 1.33 |
| O=C1OCCC/C=C\[C@H]2OC34C=CCN(CCN5CCOCC5)C(=O)[C@H]3N(CCO)C(=O)[C@@H]4C12 (stereo not given in full) | -1.18 | 1.72 | -0.615 | 1.31 | -0.832 | -0.41 | -1.21 (inactive) | -0.802 | 0.533 | -1.99 (inactive) | -0.881 | 0.0436 (inactive) | -0.562 (inactive) | 0.71 (inactive) | -0.317 (inactive) | 1.05 (inactive) | -1.12 (inactive) | -1.09 (inactive) | -0.654 | 0.685 |
| O=C1O[C@@H](c2ccccc2)[C@@H](c2ccccc2)N2[C@@H](c3ccc(O)cc3)[C@]3(C(=O)Nc4ccc(C#CCCO)cc43)[C@@H](C(=O)N3CCCCCCC3)[C@H]12 | 0.498 | 0.93 | -0.284 | 0.59 | -1.24 | -1.06 | -0.585 (inactive) | -0.185 | 0.129 | 0.254 (inactive) | -0.348 | 0.176 (inactive) | -0.161 (inactive) | 1.29 (inactive) | 1.01 (inactive) | 0.524 (inactive) | 0.0109 (inactive) | -0.787 (inactive) | -0.53 | 0.567 |
| COc1ccc(C(O)C2C=CC3C(=O)N(c4ccccc4)C(=O)C3N2Nc2ccccc2)c2ccccc12 (stereo not given) | -0.308 | -2.02 | 0.407 | -0.174 | -0.858 | -1.37 | -0.849 (inactive) | -0.86 | -0.978 | -0.301 (inactive) | -1.41 | -5.12 (inactive) | -1.42 (inactive) | 0.896 (inactive) | 1.48 (inactive) | 0.163 (inactive) | -1.05 (inactive) | -0.0025 (inactive) | -1.95 | -0.0049 |
